Measurements reported in PubChem BioAssay AID431 (Sanford-Burnham Center for Chemical Genomics, 2006).
Hit rate of the full screen: of about 63,000 compounds, about 1,100 (1.7%) were called active.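 The calls were made as follows: active = compounds whose percent cytotoxicity in the single-dose primary screen, scaled between solvent and toxic-drug controls, exceeds 50; inactive = the rest.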 For the sample, actives were picked, then their nearest neighbours and some compounds at random. Results with a measured potency or affinity are listed apart.

Test: viability loss of HPDE-C7K cells – cell-based, fluorescence, HTS, primary screen (AID 431);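 also: 0% = DMSO solvent wells and 100% = doxorubicin-treated wells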
Details: HPDE-C7K KRASV12 cells, Alamar Blue viability, 48 h; at 10 µM; active compounds read high
With `CN1CCN(c2ccc(NC(=O)c3ccccc3Br)cc2)CC1` the cytotoxicity was 2.5% (inactive). With `O=C(Nc1ccccc1N1CCN(C(=O)c2ccc(Cl)cc2)CC1)c1cc2ccccc2o1` the cytotoxicity was 13.1% (inactive). In the case of `O=C(NC1CCCCC1)C(c1ccc(F)cc1)N(Cc1ccco1)C(=O)Cn1nnc2ccccc21` (configuration not stated), the cytotoxicity is reported as -8.2% (inactive). In the case of `CCCCCC(=O)N1CCN(c2ccc(C(C)=O)cc2F)CC1`, the cytotoxicity is reported as 0.9% (inactive). For `COC(=O)CSC1=C(C#N)C(c2ccccc2)CC(=O)N1` (configuration not stated), the cytotoxicity was -15.7% (inactive). With `Cc1cc(C(=O)CN2C(=O)NC(c3ccccc3)(c3ccccc3)C2=O)c(C)n1Cc1ccco1` the cytotoxicity was 3.5% (inactive). For `O=S(=O)(c1ccc2nc(Cc3ccccc3)[nH]c2c1)N1CCOCC1`, the cytotoxicity was 2.7% (inactive). With `COc1ccc(C(=O)CSc2nnc(-c3cc4ccccc4cc3O)n2Cc2ccco2)cc1` the cytotoxicity was 66.1% (active). With `O=C(CCC1COc2ccccc2O1)Nc1ncccc1O` (configuration not stated) the cytotoxicity was -11.8% (inactive). With `Cc1nc(NC2=NCN(Cc3cccnc3)CN2)nc2ccccc12` the cytotoxicity was 6.2% (inactive). For `Cc1ccccc1C(=O)N1CCC(C(=O)Nc2cccc(F)c2)CC1`, the cytotoxicity was 3% (inactive). For `COC(=O)CN(c1cc(C(F)(F)F)ccc1Cl)S(C)(=O)=O`, the cytotoxicity was -0.9% (inactive). With `CC1(C)c2ssc(=S)c2-c2ccccc2N1C(=O)c1ccco1` the cytotoxicity was -6.9% (inactive). In the case of `COCc1nc2ccccc2n1Cc1ccc(Br)cc1`, the cytotoxicity is reported as -5.7% (inactive). With `CCOC(=O)N1CCN(S(=O)(=O)c2cc(Cl)ccc2Cl)CC1` the cytotoxicity was -7.3% (inactive). In the case of `Cc1c(NC(=O)Nc2cccc(Cl)c2)c(=O)n(-c2ccccc2)n1C`, the cytotoxicity is reported as -10.4% (inactive). In the case of `Cc1ccc(CN2CC34C=CC(O3)C(C(=O)NCc3ccc5c(c3)OCO5)C4C2=O)cc1` (configuration not stated), the cytotoxicity is reported as -15.5% (inactive). With `COc1cc(C2N(c3ccccc3)CCN2c2ccccc2)ccc1OC(C)=O` the cytotoxicity was -13.9% (inactive). In the case of `COC(=O)C1C(=O)c2c([nH]c(C(=O)OCCOC(C)C)c2C)CC1C` (configuration not stated), the cytotoxicity is reported as -0.2% (inactive). For `CCOc1ccc(CN2C(=O)CCC2(C)C(=O)NCc2cccnc2)cc1` (configuration not stated), the cytotoxicity was 6.9% (inactive). In the case of `Cc1oc2cc(O)ccc2c(=O)c1-c1cnn(-c2ccccc2)c1`, the cytotoxicity is reported as 22.6% (inactive). In the case of `CC(C)c1ccc(NC(=O)NC2CCCCC2)cc1`, the cytotoxicity is reported as 52.6% (active). In the case of `CN1CCN(c2nc(-c3cccnc3)nc3ccccc23)CC1`, the cytotoxicity is reported as -10.1% (inactive). In the case of `O=C(NCCCN1CCN(CCCNC(=O)c2ccc3c(c2)OCO3)CC1)c1ccc2c(c1)OCO2`, the cytotoxicity is reported as -34.5% (inactive). In the case of `CCCOc1ccc2nc(NC(=O)OC)[nH]c2c1`, the cytotoxicity is reported as 61.1% (active). In the case of `COc1ccc(-c2nnc(SCC(=O)Nc3sc4c(c3C#N)CCC4)n2CC2CCCO2)cc1` (configuration not stated), the cytotoxicity is reported as -1.4% (inactive). For `O=C(Nc1nc2c(s1)CCc1ccccc1-2)c1ccco1`, the cytotoxicity was 5.1% (inactive).
